By viability is commonly meant a read-out of living cells in per cent, often relative to untreated cells.

Our source for the viability values is PubChem BioAssay AID648 (SRMLSC, 2007).

About 920 (1.1%) of roughly 86,000 compounds were called active. The sample as a whole holds a higher share of actives than the screen did. Unmarked numbers belong to inactive results.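 The calls were made as follows: active = viability at or below 30%; inactive = viability above 30%.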

This assay is described as follows: inhibitors of HUVEC proliferation, primary screen, cell-based, 384-well (AID 648).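 Also: 100% = median luminescence of DMSO-only cell control wells on each plate.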 Conditions: CellTiter-Glo luminescence, 72 h, hits give low values, screened at 10 µM (by protocol). (In general: Cellular ATP, detected with luciferase, serves as a proxy for viable cell number.)
Turning to `CCN(CC)C(=O)CSc1ncnc2c1cnn2-c1ccccc1`, the viability is 123%.
For `COCCNc1nc(-n2nc(C)cc2C)nc2sc3c(c12)CCCC3`, the viability is 78%.
With `COc1cccc2c1OCC1COc3c(c(=O)n(C)c(=O)n3C)C21` (stereo not drawn), the viability was 104%.
As for `OC(CNCC1CCCO1)Cn1c2ccc(Br)cc2c2cc(Br)ccc21` (stereo not drawn), the viability is 3.17% (active).
On to `CC(C)Cc1nc(N2CCOCC2)c(C#N)c2c1CCC2`, for which the viability was 103%.
Consider `COc1cccc(NC(=O)CN(C)S(=O)(=O)c2ccc(C)cc2)c1`, for which the viability is 97.5%.
The same measure for `CC(C)CCNc1nc(N2CCCC2)c2c(c1C#N)CCN(C)C2`: 2.55% (active); for `O=C(Nc1ccc2nc3n(c(=O)c2c1)CCCCC3)c1ccccc1Cl`: 109%.
Turning to `C1=C(CCNc2ncnc3c2cnn3-c2ccccc2)CCCC1`, the viability was 94.9%.
For `Cc1nc2c(-c3ccccc3)c(C)[nH]n2c(=O)c1Cl`, the viability was 12% (active).
In the case of `O=C(NCCC1=CCCCC1)C1CCN(Cc2cnn(-c3ccccc3)c2-n2cccc2)CC1`, the viability was 28.4% (active).
For `Cc1sc2nc(SCC(N)=O)n(C)c(=O)c2c1C`, the viability is 98.6%.
On to `CCOC(=O)c1cnc(SCc2nc(N)nc(Nc3ccc(OC)cc3)n2)nc1N`, for which the viability was 111%.
`CCN(CC)C(=O)CC1(c2ccccc2OC)CCOC(C(C)C)C1` (stereo not drawn): the viability was 103%.
Consider `CC(C)NS(=O)(=O)c1ccc(NC(=O)C2CCCCC2)cc1`, for which the viability is 106%.
Turning to `O=C(CC(O)(C(F)(F)F)C(F)(F)F)Nc1ccc(Cl)c(Cl)c1`, the viability was 3.08% (active).
Turning to `O=C(Cc1cccc2ccccc12)Nc1ccc2oc(-c3ccccc3)nc2c1`, the viability was 49.6%.
The same measure for `CCOC(=O)c1nnn(-c2nonc2-n2cccc2)c1CN1CCC(C(=O)OCC)CC1`: 92.5%; for `Cc1ccc(O/C=C2\OC(=O)c3ccccc32)cc1`: 98.2%; for `COc1ccc(-c2cc3nc(C)c(CCC(=O)NC(C)CCc4ccco4)c(C)n3n2)c(OC)c1` (stereo not drawn): 88.3%.
The same measure for `OC(COc1ccc2c(c1)CCC2)CN1CCN(c2cccc(Cl)c2)CC1` (stereo not drawn): 83.9%; for `COc1cc(CC(=O)NCc2cccs2)cc(OC)c1OC`: 98.3%.
As for `CC(C)n1c(C(O)c2ccccc2)nc2ccccc21` (stereo not drawn), the viability was 99.3%.
Turning to `CCOC(=O)c1cnc(SCC(=O)Nc2cccc(OC)c2)nc1N`, the viability is 93.3%.
For the compound `Cc1cc(NC(=O)CCC(=O)N(CC(=O)NCC2CCCO2)c2ccccc2C)no1` (stereo not drawn), the viability was 105%.
Consider `COc1ccc(-c2nnc(SCC(=O)c3ccco3)n2-c2ccccc2)cc1`, for which the viability is 92.6%.
The same measure for `CCC1(C)Cc2c(sc3nc(SC)nc(N)c23)CO1` (stereo not drawn): 93.2%; for `COc1ccccc1N1CCN(Cc2nnnn2CCc2ccccc2)CC1`: 100%.
On to `CCn1c(COc2ccc(OC)cc2)nnc1SCC(=O)Nc1cc(OC)ccc1OC`, for which the viability is 98%.
Turning to `COc1ccc(CCNC(=O)CN(c2ccccc2)S(C)(=O)=O)cc1OC`, the viability is 94.6%.
With `Cc1noc(/C=C/c2ccco2)c1S(=O)(=O)N1CCC(C(=O)N2CCc3ccccc32)CC1`, the viability was 93.3%.
As to `Cc1cccc(Nc2ccccc2C(=O)NCc2ccco2)c1C`, the viability was 63.9%.
With `O=C(CCN1C(=O)c2ccccc2C1=O)NCCN1CCOCC1`, the viability was 93.8%.
Turning to `COc1ccc(-n2nnnc2SCc2nc(N)nc(N3CCOCC3)n2)cc1`, the viability is 96.3%.
For the compound `CCCOc1ccc(N2C(=O)CC(N(CCc3ccc(S(N)(=O)=O)cc3)C(C)=O)C2=O)cc1` (stereo not drawn), the viability was 98%.
Turning to `COc1cc2c(cc1OC)C(C(C)C)=NC(C)(C)C2`, the viability was 90.5%.
Regarding `CCCN(Cc1cc2cccc(C)c2[nH]c1=O)S(C)(=O)=O`, the viability is 95.8%.
For the compound `O=C(c1cccc(C(=O)N2CCN(c3ccc(F)cc3)CC2)c1)N1CCN(c2ccc(F)cc2)CC1`, the viability is 92.2%.
The same measure for `Cc1nc2cc(-c3ccc(F)cc3)nn2c(N2CCOCC2)c1C`: 98.8%; for `CCn1c(/C=C/c2ccc([N+](=O)[O-])o2)nc2ccccc2c1=O`: 4.01% (active).
Regarding `COc1cc(C(=O)OC(C)C(=O)NCC2CCCCC2)cc(NC(=O)c2ccco2)c1OC` (stereo not drawn), the viability is 100%.
The same measure for `Cc1[nH][nH]c(=O)c1N=Nc1ccccc1`: 109%.
The same measure for `COc1ccc(Nc2ncc(C(=O)N3CCN(c4ccccc4OC)CC3)c3ccccc23)cc1`: 62.2%.
